Most compounds without a hit are left out; they make up all but 19% or so of the library.
HT1080 IDH1KD tx = HT-1080 IDH1 knockdown cell toxicity (counter line) | HT-1080 IDH1 knockdown viability, ATP luminescence, 48 h | Potency, µM (titrated, usually from 46.1 µM), for the others: at the highest dose activity, negative = toxicity, actives largely listed as cytotoxic | 2% of 360,000 active;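 further: potency means the concentration at half of the fitted maximal effect; 0% = DMSO wells and -100% = cell-free medium wells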
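Knockdown cells (IDH1KD HT-1080) received compounds 2 h after plating at 750 cells/well and were kept 48 h at 37 °C in 5% FBS RPMI. A CellTiter-Glo luminescence read gave % activity for curve fitting.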
DT40 TDP1 CPT = DT40-hTDP1 cell growth loss with CPT. chicken DT40 Tdp1-/-;hTDP1 cells + 20 nM CPT, ATP luminescence, 48 h. Potency, µM (series often up to 46.2 µM), for inactives: top-dose activity change, negative = growth inhibition, usual class: inhibitors. 12% of 420,000 active; further: potency means the concentration at half of the fitted maximal effect; nearly all actives have a fitted effect of over 55% in size
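Cell growth measured by CellTiter-Glo luminescence after a minimum 48 h, 37 C compound exposure with 20 nM CPT in Tdp1-knockout DT40 cells stably expressing hTDP1, seeded 400/well; qHTS titration format.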
HT1080-NT tox = kills 2HG-producing HT-1080-NT fibrosarcoma cells. 1.6% of 360,000 active. HT-1080-NT fibrosarcoma viability, CellTiter-Glo ATP luminescence, 48 h. Potency, µM (series often up to 46.1 µM), inactives show top-dose activity, negative = less viability, usual class: cytotoxic. AID 686970;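 further: NT is the 2HG producing partner of a matched IDH1 knockdown line; potency means the concentration at half of the fitted maximal effect; 0% = DMSO-treated cells and -100% = media-only wells without cells; nearly all actives have a fitted effect of over 55% in size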
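Compounds were tested in concentration-response format on HT-1080-NT cells for 48 hours at 37 degrees C. Cell viability came from CellTiter-Glo luminescence; curves were classified by r2, response magnitude and activity.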
IL-1B inflam inh = blocks inflammasome-driven IL-1 beta release; 4.7% of 360,000 active; AID 743279; activity change, % at 57.5 µM; THP-1 LPS/ATP IL-1B secretion, AlphaLISA, 16 h; stronger effect = lower value; in the data active means activity change below about -50%; inconclusive means mostly about -30% to -49%
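Secreted IL-1B measured by AlphaLISA bead assay after 16 h compound exposure of THP-1 cells; compounds (final up to 57.5 uM) added 1 h before LPS (250 ng/mL) and ATP (1.25 mM) stimulation; lower signal means less secretion.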
DT40 TDP1 no CPT = qHTS for Inhibitors of human tyrosyl-DNA phosphodiesterase 1 (TDP1): qHTS in cells in absence of CPT. DT40 Tdp1-/- hTDP1 cells, no CPT, ATP luminescence, 48 h. Potency, µM (highest dose often 46.2 µM), inactives show top-dose activity change, negative = growth inhibition, actives largely listed as inhibitors. 15% of 420,000 active. AID 686978, 2013; further: potency means the concentration at half of the fitted maximal effect; nearly all actives have a fitted effect of over 55% in size
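Seeded 400 DT40-hTDP1 cells/well (vehicle DMSO, no 20 nM CPT); pinned compounds; ≥48 hr at 37 °C; CellTiter-Glo luminescence as viability measure.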
Starred values were filed as active, the others as inactive; ? = inconclusive; . = no result given. Unless noted, the call rests on the fitted dose curve; in most records, active means well fitted curve in the direction sought with a large enough effect; inconclusive means small, poorly fitted or top-dose-only effect, or another doubt; inactive means no such curve, though single readings can be large; an effect the other way counts as inactive or inconclusive. Unless noted, on the % scale 0 is the no-effect control and ±100 the full control effect.

SMILES | HT1080 IDH1KD tx | DT40 TDP1 CPT | HT1080-NT tox | IL-1B inflam inh | DT40 TDP1 no CPT
Cc1ccnc(NC(=O)CCc2c[nH]c3ccccc23)c1 | -29% | -18% | -15% | -13 | -6%
COC(=O)c1cc(NC(=O)Nc2ccc3snnc3c2)cc(C(=O)OC)c1 | . | -12% | . | . | -5%
O=S(=O)(NCC(c1cccs1)S(=O)(=O)c1ccccc1)c1ccccc1 (stereo not given) | . | 1.2µM* | . | . | 1.8µM*
O=S(=O)(Nc1ccc2c(c1)OCCO2)c1ccc(F)cc1 | -18% | ? | 0% | -9 | -15%
O=C(Cc1csc2ccccc12)NCc1cccc(Br)c1 | . | 16µM* | . | . | 21µM*
CN(CCCn1ccc(NC(=O)OCc2ccccc2)nc1=O)Cc1ccco1 | -7% | 1% | -5% | -14 | -5%
COc1ccc(CCNC(=O)c2ccc(N(C)S(=O)(=O)c3ccc(C)cc3)cc2)cc1OC | -11% | 21µM* | ? | -4 | 21µM*
O=C(NCC1CCC(C(=O)O)CC1)c1cccnc1 (stereo not given) | 11% | 2% | 6% | -4 | -1%
COc1ccc(CCNC(=O)Nc2nc(C(N)COCc3ccccc3)cs2)cc1OC (stereo not given) | -18% | ? | ? | ? | ?
CC1CCN(CC(=O)Nc2ccc(S(=O)(=O)N3C(C)CCCC3C)cc2)CC1 (stereo not given) | 12% | ? | -13% | 0 | 15µM*
Cc1onc(-c2ccccc2)c1C(=O)Nc1ccc(S(=O)(=O)NC(C)(C)C)cc1 | -6% | -15% | -10% | 5 | ?
Cc1ccc(CNC(=O)CCC(=O)N2CC3CCCN3c3ccccc32)cc1 (stereo not given) | . | 5.2µM* | . | . | 18µM*
Cc1sc(-n2c(C)cc(/C=C3\SC(=S)NC3=O)c2C)c(C#N)c1C | 11µM* | ? | 13µM* | 24 | -28%
CC1CCN(CC(=O)Nc2ccc(S(=O)(=O)N3CCCCC3)cc2)CC1 | -3% | ? | 0% | 0 | -25%
Cc1oc2c(C)c3oc(=O)c(CCC(=O)N4CCCCC4)c(C)c3cc2c1C | . | 15µM* | . | . | 10µM*
C[n+]1c2n(c3ccccc31)N=C(c1ccc(Br)cc1)CS2 | 13µM* | 0.65µM* | ? | -89* | 0.52µM*
Cc1nn(-c2ccccc2)nc1C(=O)Nc1nnc(C(F)(F)F)s1 | -4% | ? | -24% | . | ?
CC(=O)c1c(C)[nH]c2ccccc2c1=O | 8% | 0% | 18% | 25 | -16%
CCOc1ccc(-c2c(=O)n(OCc3nc4ccccc4[nH]3)c3ccccc3[n+]2[O-])cc1 | -2% | ? | 2% | . | 23µM*
O=C(CN(Cc1cccs1)C(=O)CNS(=O)(=O)c1ccccc1)NC1CCCC1 | 5% | 9% | 11% | 0 | -21%
O=C1OC[C@H](Cc2ccc3c(c2)OCO3)/C1=C\c1ccc2c(c1)OCO2 | -12% | 5.8µM* | ? | ? | 8.2µM*
COc1cc2c(cc1OC)CN(C(=O)c1cccs1)CC2 | 27% | -10% | 16% | ? | ?
CCCN1CCN(CC(=O)NCC(=O)Nc2cccc(C)c2C)CC1 | -3% | -9% | 10% | -18 | -24%
O=c1c(CCc2ccccc2)nc2cncnc2n1Cc1ccccc1 | . | ? | . | . | -28%
COc1ccc(S(=O)(=O)Nc2cc(C)on2)cc1 | 10% | 16% | 20% | 13 | 2%
SMILES | HT1080 IDH1KD tx | DT40 TDP1 CPT | HT1080-NT tox | IL-1B inflam inh | DT40 TDP1 no CPT
COCCn1c(-c2ccccc2)csc1=Nc1cccnc1 | -10% | 16µM* | -18% | -11 | ?
COc1cc(C(=O)Oc2ccc3c(c2)OCC3=O)cc(OC)c1OC | 2% | -12% | -5% | 29 | -20%
CC(=O)N1CCN(c2nc3ccc([N+](=O)[O-])cc3s2)CC1 | 9% | ? | -1% | -11 | ?
O=Cc1ccccc1OCCCOc1cccc2cccnc12 | ? | 4.6µM* | ? | -11 | 2.1µM*
COc1ccc(C(=O)Nc2ccc(-c3nnn(CC(=O)NCc4ccco4)n3)cc2)cc1 | 3% | ? | 0% | 2 | ?
COc1cc2c(NC3CCN(C)CC3)nc(N3CCCN(C)CC3)nc2cc1OCCCN1CCCCC1 | . | 18µM* | . | . | 10µM*
Cc1ccc(CSc2nnc(SCC(=O)N/N=C/c3c[nH]c4ccccc34)s2)cc1 | 23µM* | ? | 21µM* | 30 | ?
CN(C)c1cccc(C(=O)Nc2ccc(-c3nc4ccccc4s3)cc2)c1 | . | ? | . | . | 13µM*
Cc1cc(C)cc(-n2ncc3c2CCCC3NC(=O)C2(C(N)=O)CC2)c1 (stereo not given) | ? | ? | ? | 25 | ?
O=C(O)c1ccc(-c2nc3ccccc3s2)o1 | 4% | 7% | 13% | 10 | 19%
O=C(COC(=O)CC1CC2CCC1C2)Nc1cc([N+](=O)[O-])ccc1F (stereo not given) | 26% | 14% | -5% | -54* | 0%
Cc1sc2nc(C(C)C)nc(SCC(=O)N3CCOCC3)c2c1C | -18% | -27% | -3% | 26 | ?
CCCCN(C(=O)c1cc(Cl)nc2ccccc12)c1c(N)n(CCCC)c(=O)[nH]c1=O | -3% | -28% | 2% | 43 | -4%
O=C(c1ccc(-c2ccccc2)cc1)C1CCCN(C(=O)c2ccncc2)C1 (stereo not given) | -29% | 3.7µM* | -19% | -14 | ?
COc1ccc(NS(=O)(=O)c2ccc(C)c(C(=O)NCCCN3CCCC3=O)c2)cc1 | 0% | -2% | 4% | 9 | 17%
O=C(CCN1C(=O)c2ccccc2S1(=O)=O)N1CCN(c2ccc(F)cc2)CC1 | -9% | -28% | -2% | 18 | -22%
Cc1cccc(Nc2nc(N3CCCCC3)nc(N3CCCCC3)n2)c1 | 0% | -18% | -19% | -3 | -15%

Bioassay records deposited in PubChem BioAssay by National Center for Advancing Translational Sciences (NCATS).
